The results in this text go back to PubChem BioAssay (Tox21).

SMILES strings stand for the structures. A number with no mark means an inactive call. Inconclusive results are not listed. Activity calls are given as the source filed them. Unless noted, calls follow the shape of the dose curve; as a rule, active = well fitted curve in the direction sought with a large enough effect in the repeat runs; inconclusive = weak or mixed curves; inactive = no such curve, though single readings can be large; an effect the other way counts as inactive or inconclusive.

Test [1] in a line: qHTS assay to identify small molecule antagonists of the estrogen receptor beta (ER-beta) signaling pathway - cell viability counter screen (AID 1259382).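 Also: HEK293T cells carrying ER-beta-UAS-bla reporter stimulated with estradiol; nearly all actives have a fitted effect of over 55% in size.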 The settings on record: ER-beta-UAS-bla HEK293T viability, CellTiter-Glo luminescence, 16 h; series mostly up to 92.4 µM. In outline:
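CellTiter-Glo ATP luminescence measured after the LiveBLAzer read in the same wells; ER-beta-UAS-bla HEK293T cells, 16 hr compound treatment with 1nM 17-beta-estradiol agonist at 37C, 5% CO2.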
For orientation: In qHTS, concentration-response curves come from the screen itself.

Test [2] can be described thus: qHTS assay to identify small molecule agonists or antagonists of the thyroid stimulating hormone receptor (TSHR) signaling pathway - wild type cell line counter screen (AID 1259384; calls by dose curve). The settings on record: HEK293 wild type, cAMP HTRF counter-screen; series mostly up to 92.4 µM. In outline:
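Wild-type Hek293 cells, 800/well, 18 h at 37C, then compound with Ro20-1724 for 30 min RT. cAMP by HTRF (cAMP-d2/anti-cAMP cryptate), 1 h RT, fluorescence read. 15 concentrations, triplicates.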

The target in test [3] is Thyrotropin receptor (Homo sapiens) (UniProt P16473). Nature of the test: qHTS assay to identify small molecule antagonists of the thyroid stimulating hormone receptor (TSHR) signaling pathway (AID 1259385; calls by dose curve; also: nearly all actives have a fitted effect of over 20% in size; also: potency is read from the fitted curve at half-maximal effect). To be noted: TSHR-HEK293 cAMP HTRF, TSH-stimulated antagonist mode; series mostly up to 92.4 µM. The method, boiled down: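 TSHR-HEK293 cells (800/well) plated 18 h, then compounds with Ro20-1724 and TSH at 1.5 ng/mL final, 30 min at room temperature. cAMP quantified by HTRF (cAMP-d2/anti-cAMP-cryptate, 1 h); 15 concentrations in triplicate.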

Test [4] is described as follows: qHTS assay to identify small molecule agonists of the estrogen receptor alpha (ER-alpha) signaling pathway in the presence of an antagonist - cell viability counter screen (AID 1259386).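 Also: cells exposed to compounds for 22 h at 37 °C before the viability read; nearly all actives have a fitted effect of over 30% in size.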 Also: potency is read from the fitted curve at half-maximal effect. To be noted: VM7Luc4E2 viability, CellTiter-Fluor fluorescence, 22 h; series mostly up to 92.4 µM. In outline:
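Using estrogen-depleted VM7Luc4E2 cells, the 15-concentration compound series was applied together with 10.0nM ICI-182,780 and incubated 22hr at 37C/5% CO2. Cell viability was then scored by CellTiter-Fluor.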

For test [5], the target named is Progesterone receptor (Homo sapiens) (UniProt P06401). The test can be described thus: qHTS assay to identify small molecule agonists of the progesterone receptor (PR) signaling pathway (AID 1346784; calls by dose curve; also: nearly all actives have a fitted effect of over 30% in size). The settings on record: PR-UAS-bla HEK293T, beta-lactamase FRET ratio, 16 h; series mostly up to 92.4 µM. In outline: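 Agonist qHTS: compounds pinned onto 3,000 PR-UAS-bla HEK 293T cells per well in charcoal-stripped serum medium, 16hr at 37C, then beta-lactamase activity measured by LiveBLAzer FRET fluorescence after 2 hours at room temperature.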

Test [6] shares this target. The test can be described thus: qHTS assay to identify small molecule antagonists of the progesterone receptor (PR) signaling pathway (AID 1346795; active = well fitted inhibition curve with a large enough effect in the signal ratio in the repeat runs, not every such curve was filed as active; the % refers to the signal ratio; also: potency is read from the fitted curve at half-maximal effect). To be noted: PR-UAS-bla HEK293T, beta-lactamase FRET ratio, 16 h; series mostly up to 92.4 µM. In outline:
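Antagonist mode with agonist R5020 at 1 nM final and 16 hr incubation at 37C. Reporter was beta-lactamase driven by UAS in HEK293T (PR-UAS-bla), 2% charcoal-stripped serum; signal from LiveBLAzer FRET substrate, 2 hr at room temperature.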

Test [7] can be described thus: qHTS assay to identify small molecule antagonists of the progesterone receptor (PR) signaling pathway - cell viability counter screen (AID 1346798). Also: nearly all actives have a fitted effect of over 50% in size. The settings on record: PR-UAS-bla HEK293T viability, CellTiter-Glo luminescence, 16 h; series mostly up to 92.4 µM. The method, boiled down:
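Cytotoxicity read as CellTiter-Glo luminescence (30 min, room temperature) in the same wells as the beta-lactamase readout. HEK293T PR-UAS-bla cells in charcoal-stripped 2% FBS received compound and R5020, then 16 h at 37C, 5% CO2.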

Test [8] can be described thus: qHTS assay to identify small molecule agonists of the progesterone receptor (PR) signaling pathway - cell viability counter screen (AID 1346799; calls by dose curve; also: nearly all actives have a fitted effect of over 45% in size). The settings on record: PR-UAS-bla HEK293T viability, CellTiter-Glo luminescence, 16 h; series mostly up to 92.4 µM. In outline: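 Cytotoxicity measured by CellTiter-Glo luminescence (30 min, RT) in the same wells as the PR beta-lactamase agonist read. Those HEK293T cells had 16 h compound treatment at 37 C in 2% charcoal-stripped FBS medium.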

Test [9] can be described thus: qHTS assay to identify small molecule antagonists of the TGF-beta/Smad signaling pathway - cell viability counter screen (AID 1346824). Also: nearly all actives have a fitted effect of over 50% in size. To be noted: SBE-bla HEK293T viability, CellTiter-Glo luminescence; series mostly up to 76.8 µM. In outline:
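SBE-bla HEK 293T cells, incubated overnight, then compound plus 0.25 ng/mL TGF-beta1 (stock added) for 5 hr at 37 C. Viability was read in the same wells by CellTiter-Glo luminescence after 30 min at room temperature.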

A short description of test [10]: qHTS assay to identify small molecule agonists of the TGF-beta/Smad signaling pathway - cell viability counter screen (AID 1346829). Also: top concentration of the series differs between compounds; nearly all actives have a fitted effect of over 45% in size. The settings on record: SBE-bla HEK293T viability, CellTiter-Glo luminescence, 5 h; series mostly up to 76.8 µM. In outline:
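Luminescence from CellTiter-Glo, read after a 30 min room-temperature incubation, gives cell viability of SBE-bla HEK 293T cells treated 5 hr with compounds at 37 C.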

Test [11] in a line: qHTS assay to identify small molecule agonists of the TGF-beta/Smad signaling pathway (AID 1346859; active = well fitted activation curve with a large enough effect in the signal ratio in the repeat runs, not every such curve was filed as active; the % refers to the signal ratio). To be noted: SBE-bla HEK293T, TGF-beta/Smad beta-lactamase reporter, 5 h; series mostly up to 76.8 µM. The method, boiled down:
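Fluorescence (ex 405 nm; em 460 and 530 nm) was read 2 h after LiveBLAzer FRET substrate at RT. The preceding compound treatment of overnight-plated SBE-bla HEK293T cells lasted 5 h at 37 C.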

The target in test [12] is Thyrotropin-releasing hormone receptor (Homo sapiens) (UniProt P34981). Nature of the test: qHTS assay to identify small molecule antagonists of the thyrotropin-releasing hormone receptor (TRHR) signaling pathway (AID 1346877; active = well fitted inhibition curve with a large enough effect in the repeat runs, not every such curve was filed as active). The settings on record: TRHR-HEK293, TRH-induced calcium fluorescence, antagonist mode; series mostly up to 51.3 µM. In outline: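 Calcium signal in dye-loaded TRHR/HEK293 cells; compounds added 5 min before TRH (1 nM final); fluorescence monitored 3 min at 1 s steps.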

Test [13] shares this target. The test can be described thus: qHTS assay to identify small molecule agonists of the thyrotropin-releasing hormone receptor (TRHR) signaling pathway (AID 1346891; calls by dose curve). To be noted: TRHR-HEK293 calcium fluorescence, agonist mode; series mostly up to 57.6 µM. The method, boiled down:
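Agonist-mode intracellular calcium readout: kinetic fluorescence over 3 min at 1 s intervals after compound addition to TRHR-HEK293 cells (18 h seeded, 2 h dye-loaded at 37 C). Fifteen concentrations, triplicates.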

The nature of test [14]: Human pregnane X receptor (PXR) small molecule agonists, qHTS cell viability counter screen (AID 1346977). Also: nearly all actives have a fitted effect of over 50% in size. Also: potency is read from the fitted curve at half-maximal effect. To be noted: PXR-Luc HepG2 viability, CellTiter-Fluor, 24 h; series mostly up to 92.4 µM. In outline: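 Same-well viability read: CellTiter-Fluor added after 23 hr compound exposure, fluorescence measured 1 hr later. Cells were PXR-Luc HepG2 seeded at 2,000/well in 5% charcoal-stripped FBS medium, rested 5 hr before dosing at 37 C.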

The nature of test [15]: Caspase-3/7 induction in HepG2 cells by small molecules, qHTS assay (AID 1346978). Also: nearly all actives have a fitted effect of over 15% in size. Also: potency is read from the fitted curve at half-maximal effect. The settings on record: HepG2 caspase-3/7 activation, Caspase-Glo luminescence, 17 h; series mostly up to 92.4 µM. In outline: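 Wild-type HepG2 cells, 2,000/well, settled 5 hr at 37 C and 5% CO2, then compound-treated for 17 hr; caspase-3/7 activity read by luminescent Caspase-Glo 3/7 after 30 min at room temperature.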

Test [16] is described as follows: Caspase-3/7 induction in CHO-K1 cells by small molecules, qHTS assay (AID 1346980). Also: nearly all actives have a fitted effect of over 15% in size. Also: potency is read from the fitted curve at half-maximal effect. The settings on record: CHO-K1 caspase-3/7 induction, Caspase-Glo luminescence, 17 h; series mostly up to 92.4 µM. In outline:
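Wild-type CHO-K1 cells exposed to compounds for 17hr at 37 C, 5% CO2. Caspase-3/7 activity then measured by Caspase-Glo 3/7 luminescence after 30min at room temperature.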

Test [17] can be described thus: Caspase-3/7 induction in HepG2 cells by small molecules, qHTS cell viability counter screen (AID 1346981). Also: nearly all actives have a fitted effect of over 30% in size. The settings on record: CellTiter-Fluor fluorescence, 17 h; series mostly up to 92.4 µM. The method, boiled down: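 After a 5-hr attachment period at 37 C and 5% CO2, wild-type HepG2 cells received compounds in DMSO. Sixteen hours later CellTiter-Fluor was dispensed and the fluorescent signal quantified after a further hour.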

The target of test [18] is Nuclear receptor subfamily 1 group I member 2 (Homo sapiens) (UniProt O75469). Nature of the test: Human pregnane X receptor (PXR) small molecule agonists, qHTS assay (AID 1346982). Also: potency is read from the fitted curve at half-maximal effect; nearly all actives have a fitted effect of over 35% in size. To be noted: PXR-Luc HepG2, CYP3A4 luciferase reporter, 24 h; series mostly up to 92.4 µM. The method, boiled down: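 Tox21 qHTS; PXR-Luc HepG2; compounds pinned from DMSO; 24 hr, 37 C; ONE-Glo luciferase detection, 30 min room temperature.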

The target in test [19] is Estrogen receptor (Homo sapiens) (UniProt P03372). Nature of the test: qHTS assay to identify small molecule agonists of the estrogen receptor alpha (ER-alpha) signaling pathway in the presence of an antagonist (AID 1259383; calls by dose curve; also: top concentration of the series differs between compounds; nearly all actives have a fitted effect of over 15% in size). The settings on record: VM7Luc4E2 cells, ERE-luciferase, +ICI-182,780, 22 h; series mostly up to 92.4 µM. In outline: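 Luminescent ERE-luciferase reporter, VM7Luc4E2 cells (endogenous ER-alpha); 10.0nM ICI-182,780 final; 15-point compound titration; 22hr at 37C; ONE-Glo, 30min RT.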

Test [20] in a line: Caspase-3/7 induction in CHO-K1 cells by small molecules, qHTS cell viability counter screen (AID 1346979). Also: nearly all actives have a fitted effect of over 35% in size. Also: potency is read from the fitted curve at half-maximal effect. The settings on record: CellTiter-Fluor fluorescence, 17 h; series mostly up to 92.4 µM. The method, boiled down:
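Cytotoxicity counter screen: CellTiter-Fluor added to compound-treated wild-type CHO-K1 cells at 16 h (37C, 5% CO2), fluorescence measured 1 h later; same wells as caspase-3/7 measurement.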

Thyrotropin-releasing hormone receptor (Homo sapiens), sequence (P34981 whole entry, looked up): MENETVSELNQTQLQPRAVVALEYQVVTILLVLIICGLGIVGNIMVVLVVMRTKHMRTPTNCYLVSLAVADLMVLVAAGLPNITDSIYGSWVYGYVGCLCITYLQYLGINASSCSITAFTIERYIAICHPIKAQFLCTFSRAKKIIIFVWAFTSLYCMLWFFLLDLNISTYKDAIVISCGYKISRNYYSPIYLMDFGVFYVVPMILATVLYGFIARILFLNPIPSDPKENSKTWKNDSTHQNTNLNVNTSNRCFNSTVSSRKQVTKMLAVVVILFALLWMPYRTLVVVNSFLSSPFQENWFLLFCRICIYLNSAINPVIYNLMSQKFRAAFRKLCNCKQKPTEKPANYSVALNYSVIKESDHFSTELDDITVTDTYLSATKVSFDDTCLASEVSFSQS
Nuclear receptor subfamily 1 group I member 2 (Homo sapiens), sequence (O75469 whole entry, looked up): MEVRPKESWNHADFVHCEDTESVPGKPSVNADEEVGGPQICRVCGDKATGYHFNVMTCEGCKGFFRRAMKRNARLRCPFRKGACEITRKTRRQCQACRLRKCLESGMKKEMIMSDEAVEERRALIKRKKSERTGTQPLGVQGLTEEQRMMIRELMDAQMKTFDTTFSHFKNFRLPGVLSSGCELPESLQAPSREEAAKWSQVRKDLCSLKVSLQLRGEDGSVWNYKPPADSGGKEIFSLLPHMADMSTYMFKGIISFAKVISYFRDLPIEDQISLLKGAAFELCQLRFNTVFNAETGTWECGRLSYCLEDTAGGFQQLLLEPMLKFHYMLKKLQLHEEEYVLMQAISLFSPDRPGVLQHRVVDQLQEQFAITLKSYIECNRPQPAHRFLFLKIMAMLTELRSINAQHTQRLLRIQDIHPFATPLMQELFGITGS
Thyrotropin receptor (Homo sapiens), sequence (P16473 whole entry, looked up): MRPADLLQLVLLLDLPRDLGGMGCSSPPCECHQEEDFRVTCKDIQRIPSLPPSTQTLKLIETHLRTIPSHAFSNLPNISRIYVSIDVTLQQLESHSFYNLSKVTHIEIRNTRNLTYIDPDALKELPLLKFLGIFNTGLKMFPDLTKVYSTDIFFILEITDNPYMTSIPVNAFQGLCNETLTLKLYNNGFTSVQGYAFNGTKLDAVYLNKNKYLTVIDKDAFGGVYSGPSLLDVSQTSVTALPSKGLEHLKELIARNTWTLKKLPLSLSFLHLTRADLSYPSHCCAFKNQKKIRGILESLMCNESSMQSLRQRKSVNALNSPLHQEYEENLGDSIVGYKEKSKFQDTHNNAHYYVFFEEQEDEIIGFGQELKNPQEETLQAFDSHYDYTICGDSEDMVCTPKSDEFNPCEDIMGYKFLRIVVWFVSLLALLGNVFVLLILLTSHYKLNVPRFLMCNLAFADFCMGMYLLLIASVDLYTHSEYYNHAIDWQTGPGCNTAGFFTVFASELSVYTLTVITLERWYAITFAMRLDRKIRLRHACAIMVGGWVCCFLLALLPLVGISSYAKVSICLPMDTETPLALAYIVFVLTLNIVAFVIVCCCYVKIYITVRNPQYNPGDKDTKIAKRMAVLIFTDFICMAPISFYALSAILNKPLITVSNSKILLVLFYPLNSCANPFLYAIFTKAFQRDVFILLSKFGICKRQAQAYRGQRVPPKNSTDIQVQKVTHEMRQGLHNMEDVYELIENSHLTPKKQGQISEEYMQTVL
Estrogen receptor (Homo sapiens), sequence (P03372 whole entry, looked up): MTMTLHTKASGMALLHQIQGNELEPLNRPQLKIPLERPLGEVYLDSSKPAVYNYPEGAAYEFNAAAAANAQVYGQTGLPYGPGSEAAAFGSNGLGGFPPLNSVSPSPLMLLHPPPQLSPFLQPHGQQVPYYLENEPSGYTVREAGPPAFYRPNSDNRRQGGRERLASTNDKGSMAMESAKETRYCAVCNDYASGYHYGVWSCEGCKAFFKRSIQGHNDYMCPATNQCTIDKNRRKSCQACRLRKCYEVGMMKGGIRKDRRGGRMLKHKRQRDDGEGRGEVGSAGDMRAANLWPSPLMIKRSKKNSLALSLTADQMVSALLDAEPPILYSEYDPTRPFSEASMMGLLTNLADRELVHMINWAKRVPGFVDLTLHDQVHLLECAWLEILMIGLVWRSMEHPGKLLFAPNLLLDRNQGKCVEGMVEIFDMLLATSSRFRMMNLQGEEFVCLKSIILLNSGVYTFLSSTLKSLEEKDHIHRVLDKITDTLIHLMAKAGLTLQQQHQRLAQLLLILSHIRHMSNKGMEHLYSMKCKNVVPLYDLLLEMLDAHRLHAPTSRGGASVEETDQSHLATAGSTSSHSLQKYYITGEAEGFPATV
Progesterone receptor (Homo sapiens), sequence (P06401 whole entry, looked up): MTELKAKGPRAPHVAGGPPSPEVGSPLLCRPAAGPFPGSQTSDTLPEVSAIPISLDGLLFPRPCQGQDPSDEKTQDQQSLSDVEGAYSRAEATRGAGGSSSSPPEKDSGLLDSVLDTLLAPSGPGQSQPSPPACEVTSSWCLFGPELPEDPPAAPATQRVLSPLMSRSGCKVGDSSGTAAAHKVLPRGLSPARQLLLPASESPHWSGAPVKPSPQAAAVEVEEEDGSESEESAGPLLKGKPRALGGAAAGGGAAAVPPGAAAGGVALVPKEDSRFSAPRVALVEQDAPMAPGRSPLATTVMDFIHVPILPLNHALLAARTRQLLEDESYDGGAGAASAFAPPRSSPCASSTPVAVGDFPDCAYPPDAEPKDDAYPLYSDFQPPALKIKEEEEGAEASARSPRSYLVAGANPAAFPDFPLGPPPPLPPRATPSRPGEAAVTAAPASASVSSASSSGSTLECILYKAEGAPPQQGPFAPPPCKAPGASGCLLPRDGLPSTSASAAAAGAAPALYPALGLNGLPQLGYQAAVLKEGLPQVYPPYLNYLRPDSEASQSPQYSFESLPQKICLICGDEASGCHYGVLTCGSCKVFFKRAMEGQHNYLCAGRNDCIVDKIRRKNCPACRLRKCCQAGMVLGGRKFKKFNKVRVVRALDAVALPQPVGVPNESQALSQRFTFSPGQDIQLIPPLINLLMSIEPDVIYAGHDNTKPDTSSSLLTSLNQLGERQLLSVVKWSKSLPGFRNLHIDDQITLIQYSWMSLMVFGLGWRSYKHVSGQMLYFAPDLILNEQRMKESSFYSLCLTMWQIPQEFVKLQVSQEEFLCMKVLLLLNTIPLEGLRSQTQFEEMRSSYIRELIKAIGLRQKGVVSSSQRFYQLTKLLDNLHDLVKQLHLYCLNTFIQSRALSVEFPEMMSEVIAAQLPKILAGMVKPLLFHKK

For the compound `CC(C)(C)C1=CC(=O)C(C(C)(C)C)=CC1=O`, the Potency entry in [1], in test [2], in test [3], in [4], in test [6] and in test [7] was “inactive” in each case. The Potency result in test [8], in test [9], in test [10], in [12], in test [13] and in [14] was “inactive” each time. Further, the Potency result in [15], in test [16] and in test [17] was “inactive” in each case. Besides, the outcome in [5] and in test [11] was inactive. The Potency in test [18] is 18.8 µM (active).
As for `c1ccc(-c2nc3ccccc3[nH]2)cc1`, the Potency result in test [19], in test [2], in [3], in test [4], in test [7] and in test [8] was “inactive” each time. For the same compound, the Potency result in test [9], in test [13], in test [15], in test [16] and in test [17] was “inactive” throughout. The result in test [5] and in test [11] was inactive. The Potency in test [18] was 9.69 µM (active).
In the case of `O[Si](c1ccccc1)(c1ccccc1)c1ccccc1`, the Potency result in [19], in [2], in [3], in [4], in test [7] and in [9] was “inactive” in each case. Moreover, the Potency entry in test [10], in test [14], in test [15] and in test [16] was “inactive” each time. In addition, the result in [5] and in [11] was inactive. In addition, the Potency in test [20] is 30.6 µM (active); in [18], 27.3 µM (active).
Take `CCN(CC)c1ccc2c(c1)Oc1cc(N(CC)CC)ccc1C21OC(=O)c2ccccc21`: the Potency result in test [19], in test [6], in test [7], in [8], in test [9] and in test [10] was “inactive” throughout. Further, the Potency result in [15] and in test [16] was “inactive” each time. The Potency in test [4] is 5.31 µM (active); in [14], 4.22 µM (active); in test [20], 2.37 µM (active); in test [18], 26.6 µM (active). Further, the outcome in test [5] and in test [11] was inactive.
`CCCCCCCCOC(=O)c1cc(O)c(O)c(O)c1`: the Potency entry in test [19], in [2], in test [3], in test [9] and in test [10] was “inactive” in each case. Besides, the Potency is 54.5 µM (active) in test [4], 30.6 µM (active) in test [6] and 1.54 µM (active) in test [16].
As for `COc1cccc(-c2ccc(/C=C\CN3CCCCCC3)cc2Cl)c1`, the Potency entry in [19], in test [2], in [4], in test [7], in test [8] and in test [9] was “inactive” in each case. Besides, the Potency entry in test [10] was “inactive”. Also, the result in test [5] and in test [11] was inactive. Further, the Potency in test [14] is 48.3 µM (active).
With `C/C(=C\c1ccc(C(=O)O)cc1)c1ccc2c(c1)C(C)(C)CCC2(C)C`, the Potency entry in test [19], in test [2], in test [4], in test [7], in test [8] and in test [9] was “inactive” each time. The Potency entry in test [10], in test [13], in test [14], in [15], in [20] and in test [16] was “inactive” in each case. In addition, in [17], the Potency result is “inactive”. In addition, in test [3], the Potency was 29.8 µM (active). Moreover, the result in [5] and in [11] was inactive.
On to `O=C(NCc1ncc(C(F)(F)F)cc1Cl)c1c(Cl)cccc1Cl`, for which the Potency result in test [19], in test [2], in [4], in test [8], in test [9] and in test [10] was “inactive” each time. The Potency result in [14], in [20] and in test [17] was “inactive” throughout. In addition, the outcome in test [5] and in [11] was inactive. For the same compound, the Potency in test [6] was 24.3 µM (active); in [15] it was 19.3 µM (active); in [18], 1.22 µM (active).
